# Screening data from PubChem.
# HT1080 IDH1KD tx: qHTS for induction of synthetic lethality in tumor cells producing 2HG: qHTS for the HT-1080-IDH1KD cell line; HT-1080 IDH1 knockdown viability, ATP luminescence, 48 h; Potency, µM (series often up to 46.1 µM), for inactives: top-dose activity, negative = toxicity, usual class: cytotoxic; 360,000 compounds, 2% hits; AID 686971, 2013;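 further: potency means the concentration at half of the fitted maximal effect; 0% = DMSO wells and -100% = cell-free medium wells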
#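 CellTiter-Glo luminescence after 48 h compound exposure at 37 degrees C of IDH1-knockdown HT-1080 cells in 5% FBS RPMI. %Activity scaled between DMSO wells and cell-free media wells, with curves fitted and assigned curve classes.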
# IL1B secr inh: qHTS for Inhibitors of Inflammasome Signaling: IL-1-beta AlphaLISA Primary Screen; THP-1 LPS/ATP IL-1B secretion, AlphaLISA, 16 h; stronger effect = lower value; activity change, % at 57.5 µM; 360,000 compounds, 4.7% hits; AID 743279, 2014; in the data active means activity change below about -50%; inconclusive means mostly about -30% to -49%
#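 THP-1 cells pretreated 1 hr with compounds (up to 57.5 uM final), then stimulated with LPS (250 ng/mL final) plus ATP (1.25 mM final); secreted IL-1B measured by AlphaLISA after 16 hr, decreased signal indicating inhibition.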
# TDP1 cell noCPT: qHTS for Inhibitors of human tyrosyl-DNA phosphodiesterase 1 (TDP1): qHTS in cells in absence of CPT; 420,000 compounds, 15% hits; DT40 Tdp1-/- hTDP1 cells, no CPT, ATP luminescence, 48 h; Potency, µM (series often up to 46.2 µM), inactives show at the highest dose activity change, negative = growth inhibition, actives largely listed as inhibitors; further: potency means the concentration at half of the fitted maximal effect; nearly all actives have a fitted effect of over 55% in size
#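 DT40 Tdp1-/-;hTDP1 cells, no CPT (DMSO vehicle only), 400 cells/well; compounds pin-transferred; ≥48 hr, 37 °C; CellTiter-Glo 30 min RT dark, luminescence read.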
# TDP1 cell CPT: qHTS for Inhibitors of human tyrosyl-DNA phosphodiesterase 1 (TDP1): qHTS in cells in presence of CPT | chicken DT40 Tdp1-/-;hTDP1 cells + 20 nM CPT, ATP luminescence, 48 h | Potency, µM (titrated, usually from 46.2 µM), inactives show at the highest dose activity change, negative = growth inhibition, hits mostly inhibitors | 420,000 compounds, 12% hits | AID 686979, 2013; further: potency means the concentration at half of the fitted maximal effect; nearly all actives have a fitted effect of over 55% in size
#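 Chicken DT40 Tdp1-/- cells complemented with human TDP1, 400 cells/well, exposed to compounds plus 20 nM camptothecin for at least 48 h at 37 C; viability read as ATP content by CellTiter-Glo luminescence.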
# HT1080NT lethal: qHTS for induction of synthetic lethality in tumor cells producing 2HG: qHTS for the HT-1080-NT fibrosarcoma cell line; HT-1080-NT fibrosarcoma viability, CellTiter-Glo ATP luminescence, 48 h; Potency, µM (titrated, usually from 46.1 µM), for the others: at the top dose activity, negative = less viability, hits mostly cytotoxic; 360,000 compounds, 1.6% hits;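 further: NT is the 2HG producing partner of a matched IDH1 knockdown line; potency means the concentration at half of the fitted maximal effect; 0% = DMSO-treated cells and -100% = media-only wells without cells; nearly all actives have a fitted effect of over 55% in size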
#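 HT-1080-NT fibrosarcoma cells (2HG-overproducing), 750 cells/well in RPMI with 5% FBS, dosed after 2 h and incubated 48 h at 37C. CellTiter-Glo luminescence normalized to DMSO and no-cell wells; concentration-response curves fitted and classed.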
# Numbers without * were called inactive; ? = inconclusive; / = no result given; [ ] = remark or other dose. The list is not random: actives were taken first. Their share in the collection is about 19%. Unless noted, the call rests on the fitted dose curve; in most records, active means well fitted curve in the direction sought with a large enough effect; inconclusive means small, poorly fitted or top-dose-only effect, or another doubt; inactive means no such curve, though single readings can be large; an effect the other way counts as inactive or inconclusive. Unless noted, on the % scale 0 is the no-effect control and ±100 the full control effect.
SMILES,HT1080 IDH1KD tx,IL1B secr inh,TDP1 cell noCPT,TDP1 cell CPT,HT1080NT lethal
CCCCCCc1cc2cc(-c3nnc(-c4ccccc4OC)o3)c(=O)oc2cc1O,?,1,16µM*,?,?
N[C@H](Cc1cnc[nH]1)C(=O)O,/,/,-7%,-14%,/
Cc1cc(C(=O)O[C@H]2[C@H](Cc3ccccc3)NS(=O)(=O)[C@H]3C[C@@H]4C=C[C@]23O4)ccc1[N+](=O)[O-],0%,?,?,?,0%
Cc1ccc(N2CCC3CC2c2cc(-c4ccc(C(F)(F)F)cc4)ccc23)cc1 (stereo unspecified),4%,48,16µM*,?,0%
CSc1ccc(/C=C/C(=O)c2ccc(O)cc2)cc1,?,-79*,-84%,18µM*,?
COc1ccc(N(CC(=O)NCCSC2CCCCC2)S(=O)(=O)c2ccccc2)cc1OC,0%,-2,?,?,-1%
CC(=O)N1CCN(c2ccc(NC(=S)NC(=O)c3ccccc3)cc2)CC1,4%,-6,-12%,-13%,-4%
CC1=C(C(=O)N2CCCCCC2)CC(CC(=O)NCCCN(C)C)C(=O)N1Cc1ccc(C(C)(C)C)cc1 (stereo unspecified),?,/,?,8.3µM*,?
CCC(C)c1ccccc1N1CC(C(=O)Nc2ccc(N3CCOCC3)cc2)CC1=O (stereo unspecified),16%,-9,-7%,-13%,-2%
Cc1csc2c(N3CCN(C(=O)c4ccc(C(C)(C)C)cc4)CC3)ncnc12,?,-9,4.1µM*,?,18µM*
c1ccc(-c2nc(-c3cccnc3)cs2)cc1,0%,24,-17%,-10%,8%
O=c1[nH][nH]c2c1[C@H](CCc1cccc(Cl)c1)O[C@H](CCc1ccccc1)C2,-22%,0,18µM*,?,-6%
CCc1ccc(Nc2cc(C)nc3nc(Cc4ccc(Cl)cc4)nn23)cc1,/,/,9.2µM*,16µM*,/
Cc1ccc2nc3c(cc(C#N)c(=O)n3-c3nnc(SCc4ccc(F)cc4)s3)c(=O)n2c1,/,/,-22%,-23%,/
Cc1ccccc1NC(=O)Nc1ccc(C(F)(F)F)cc1,?,-10,8.2µM*,9.2µM*,-28%
CCCCOC(=O)NC1CCS(=O)(=O)C1 (stereo unspecified),24%,5,-2%,4%,13%
N#CCC(=O)Nc1ncc(Cc2ccccc2Cl)s1,-30%,-6,-20%,-11%,-7%
Cn1c(=O)c2sccc2n2c(CCCC(=O)NCc3ccc(F)cc3)nnc12,3%,28,-19%,3%,11%
COCC(C)n1c(C)cc(C(=O)COC(=O)CCc2nc3ccccc3c(=O)[nH]2)c1C (stereo unspecified),-6%,-18,-22%,6%,-12%
CSc1ccc2nnc(-c3ccc(C)cc3)n2n1,/,/,11µM*,?,/
CCOC(=O)C(CC)/C(C)=N\NC(=O)c1ccccc1O (stereo unspecified),16µM*,36,23µM*,16µM*,?
CN(C)S(=O)(=O)c1cccc(NC(=S)N/N=C/C(c2ccccc2)c2ccccc2)c1,14%,1,13µM*,?,-3%
CCc1nccn1CCC(=O)N1CCCC(Nc2ccc(C(C)C)cc2)C1 (stereo unspecified),-5%,-6,18µM*,?,-6%
CCn1c(=O)c2sccc2n2c(CCC(=O)NCc3ccc(Cl)cc3)nnc12,/,/,21µM*,?,/
